Compounds without any hit were thinned out: in the full panel of roughly 79,000, 15% have a hit. A number with no mark means an inactive call. Active and inactive are the calls of the source. Rule as the data show it: active = growth inhibition above about 70%; inactive = the rest. Where a SMILES comes first, the peptide text is derived from it. The star is where a group is joined. Cbz = O=C(OCc1ccccc1)*

The nature of assay [1]: NCI Yeast Anticancer Drug Screen. Data for the rad50 strain (AID 155).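 Also: 0% = growth of vehicle-only cultures of the same strain.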 Particulars: S. cerevisiae rad50 strain growth inhibition; at 50.0 µM; hits give high values. Put shortly:
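Genetically altered yeast (DNA repair pathway); compound treatment; growth inhibition vs vehicle ctrl.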

Assay [2] in a line: NCI Yeast Anticancer Drug Screen. Data for the mec2-1 strain (AID 157). Particulars: S. cerevisiae mec2-1 strain, at 50.0 µM, hits give high values. Put shortly:
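Using mec2-1 yeast: add compound, measure growth, express inhibition versus vehicle-treated cultures.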

The nature of assay [3]: NCI Yeast Anticancer Drug Screen. Data for the sgs1 mgt1 strain (AID 161).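 Also: 0% = growth of cultures given vehicle only.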 Particulars: S. cerevisiae sgs1 mgt1 strain, at 50.0 µM, hits give high values. An outline of the steps:
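This yeast growth screen uses a strain with defined DNA-repair lesions; compound-treated growth is compared with vehicle-treated growth.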

Assay [4] in a line: NCI Yeast Anticancer Drug Screen. Data for the cln2 rad14 strain (AID 165).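 Also: 0% = growth equal to vehicle treated cultures.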 Particulars: S. cerevisiae cln2 rad14 strain, at 50.0 µM, hits give high values. Put shortly:
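Yeast strain cln2 rad14, bearing defects in cell cycle control and DNA repair, serves as the test system; values reflect growth inhibition compared with vehicle.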

Assay [5] in a line: NCI Yeast Anticancer Drug Screen. Data for the bub3 strain (AID 167). Conditions: S. cerevisiae bub3 mutant strain, at 50.0 µM, hits give high values. Put shortly:
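Yeast carrying a defined mutation is treated with each compound, and growth is compared with that of vehicle-exposed cells to give inhibition.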

Assay [6] can be described thus: NCI Yeast Anticancer Drug Screen. Data for the mlh1 rad18 strain (AID 175). Conditions: S. cerevisiae mlh1 rad18 strain growth inhibition; at 50.0 µM; hits give high values. An outline of the steps:
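Steps: expose repair-defective yeast to compound; measure growth; express inhibition against vehicle-treated controls.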

With `CC(=O)C1CCC2C3CCC4CC5(CCC4(C)C3C(=O)CC12C)NC(C(=O)O)CS5` (stereo not drawn), the growth inhibition in assay [1] is 2.25%; in assay [2] it was 3.4%; in assay [3] it was 5.85%; in assay [4], -6.25%; in assay [5], -0.6%; in assay [6], -1.35%.
For the molecule `CC(C)OCCCNc1ncnc2c1cnn2-c1ccc(Cl)cc1`, the growth inhibition in assay [1] was 3.55%; in assay [2], -9.15%; in assay [3], 3.55%; in assay [4], -11.8%; in assay [5], -13.6%; in assay [6] it was -4.9%.
Take `CN(C)C(=O)c1cccc([N+](=O)[O-])c1`: the growth inhibition is 1% in assay [1]; -3.5% in assay [2]; -4.65% in assay [3]; 2.65% in assay [4]; 13.2% in assay [5]; 31.9% in assay [6].
On to `BrC1=NOC2c3cccc4cccc(c34)C12` (stereo not drawn), for which the growth inhibition was 2.4% in assay [1]; 8.95% in assay [2]; 19.6% in assay [3]; 42% in assay [4]; 34% in assay [5]; 22.8% in assay [6].
On to `N#C/C1=C(\C#N)CCC2(C#N)C3C=CC(O3)C2(C#N)CC1` (stereo not drawn), for which the growth inhibition is 14.9% in assay [1]; 12.6% in assay [2]; -0.65% in assay [3]; 13.3% in assay [4]; 8.45% in assay [5]; 23.1% in assay [6].
Regarding `C[C@H](CCC(=O)O)[C@H]1CC[C@H]2[C@@H]3[C@@H](O)C[C@@H]4C[C@H](O)CC[C@]4(C)[C@H]3C[C@H](O)[C@]12C`, the growth inhibition in assay [1] is -3.3%; in assay [2], -7.05%; in assay [3] it was 11.1%; in assay [4], -20.6%; in assay [5], -14.7%; in assay [6] it was 7.8%.
For `NC(=O)CN(CC(N)=O)C(N)=O`, the growth inhibition in assay [1] is -14.6%; in assay [2], -18%; in assay [3], -20.2%; in assay [4] it was 5.15%; in assay [5] it was -10.3%; in assay [6] it was -23.6%.
Consider `COc1cccc(C2c3cc4c(cc3OC(N3CCCCC3)C2C)OCO4)c1OC` (stereo not drawn), for which the growth inhibition was 33.1% in assay [1]; 30.8% in assay [2]; 46.4% in assay [3]; 19.8% in assay [4]; 63% in assay [5]; 61.8% in assay [6].
Regarding `CC(C)=NNc1snnc1C(N)=O`, the growth inhibition is 13.2% in assay [1]; 26.9% in assay [2]; 13.3% in assay [3]; -2% in assay [4]; -13.2% in assay [5]; 28.4% in assay [6].
For `CCCCNc1ccc2c(C)cc(=O)oc2c1`, the growth inhibition in assay [1] was -22.9%; in assay [2], -30.6%; in assay [3], -16.9%; in assay [4], 0.7%; in assay [5], -21.4%; in assay [6] it was -17.4%.
Take `O=C1NC(=O)C(c2ccc(Cl)c(Cl)c2)N1` (stereo not drawn): the growth inhibition was 11.2% in assay [1]; -10% in assay [2]; -13.2% in assay [3]; -13.7% in assay [4]; -12.9% in assay [5]; -3.55% in assay [6].
Consider `c1ccc(-c2ccccc2-c2ccccc2)cc1`, for which the growth inhibition in assay [1] is 18.1%; in assay [2], -4.8%; in assay [3], 10.6%; in assay [4] it was -2.75%; in assay [5], -8.15%; in assay [6] it was 20.8%.
Consider `Cn1c(=O)c2c(no[n+]2[O-])c2ccccc21`, for which the growth inhibition is 18.1% in assay [1]; 15.7% in assay [2]; 8.05% in assay [3]; 14.1% in assay [4]; 21.1% in assay [5]; 22.4% in assay [6].
Turning to `COc1ccc(OC)c(CSc2ccc(OC)c(OC)c2)c1`, the growth inhibition is 18.7% in assay [1]; 31.9% in assay [2]; 43.8% in assay [3]; 13.8% in assay [4]; 57.9% in assay [5]; 33% in assay [6].
Consider `Nc1nc2[nH]c(=O)c(C(=O)O)nc2c(=O)[nH]1`, for which the growth inhibition is 8.35% in assay [1]; -6.15% in assay [2]; -5.05% in assay [3]; -16.6% in assay [4]; 10.4% in assay [5]; -11.6% in assay [6].
In the case of `O=C1Cc2ccccc2CN1`, the growth inhibition in assay [1] was -6.95%; in assay [2], 13.3%; in assay [3] it was -3.5%; in assay [4], 19.6%; in assay [5], 2.15%; in assay [6], 32.3%.
For `CC(=O)c1cc2c(cc1C)C(C)=C(C)C2(C)C`, the growth inhibition in assay [1] is -3.1%; in assay [2], -2.35%; in assay [3], 1.55%; in assay [4], -13.4%; in assay [5], 0.65%; in assay [6], -2.9%.
On to `Cc1ccccc1NC(=O)NN`, for which the growth inhibition is -32.1% in assay [1]; -24.1% in assay [2]; -31.4% in assay [3]; 10.8% in assay [4]; -16.6% in assay [5]; -5.35% in assay [6].
Regarding `O=C(N/N=C/c1cc(-c2ccccc2Cl)c(-c2ccccc2Cl)o1)c1ccncc1`, the growth inhibition is 14.5% in assay [1]; 23.6% in assay [2]; 38.4% in assay [3]; 28% in assay [4]; 26.7% in assay [5]; 28.3% in assay [6].
Consider `CC(C)C(O)C(C)(C)CO` (stereo not drawn), for which the growth inhibition in assay [1] was 10.7%; in assay [2], -15.2%; in assay [3], 4.75%; in assay [4], 2.3%; in assay [5] it was 11.1%; in assay [6], 32.6%.
On to `COc1ccc(C(Nc2ccccn2)c2cc(C(C)(C)C)cc(C(C)(C)C)c2O)cc1` (stereo not drawn), for which the growth inhibition was 43.6% in assay [1]; -2.95% in assay [2]; 9.45% in assay [3]; 12.4% in assay [4]; 41.9% in assay [5]; 38.8% in assay [6].
As for `CC(C)CCCC(C)C1CCC2C3CC=C4CC(OCCC(C)C)CCC4(C)C3CCC12C` (stereo not drawn), the growth inhibition in assay [1] is 55.5%; in assay [2], 66.7%; in assay [3] it was 29.4%; in assay [4] it was 84.3% (active); in assay [5], 98.1% (active); in assay [6], 90.4% (active).
Take `N#CCCC(=O)O`: the growth inhibition in assay [1] is 17.6%; in assay [2], 0.45%; in assay [3], 11.7%; in assay [4] it was 3.45%; in assay [5], 2.5%; in assay [6], 15.8%.
Regarding `CC(C)C1CCC2(C)C(CCC3C(C)(CO)CCCC32O)C1` (stereo not drawn), the growth inhibition in assay [1] is -17.2%; in assay [2], -6.85%; in assay [3] it was 19.5%; in assay [4], 1.45%; in assay [5], 22.1%; in assay [6], 10%.
Regarding `CSc1ccc(OC(=O)NC2CCCCC2)cc1C`, the growth inhibition was 7.5% in assay [1]; 22.4% in assay [2]; 13.6% in assay [3]; 6.25% in assay [4]; 28.6% in assay [5]; 14.8% in assay [6].
Regarding `COCCCNC(=O)C1C(=O)N(CCCOC)C(=O)/C1=N\N` (stereo not drawn), the growth inhibition was 5.15% in assay [1]; 21.1% in assay [2]; 12.1% in assay [3]; -9.3% in assay [4]; -2.25% in assay [5]; 17.1% in assay [6].
In the case of `N#CCCN(Cc1ccccc1)C(=S)Nc1cccc(C(F)(F)F)c1`, the growth inhibition in assay [1] was 75.8% (active); in assay [2] it was 53%; in assay [3], 85.2% (active); in assay [4], 81.5% (active); in assay [5] it was 70.1% (active); in assay [6], 78% (active).
Regarding `N=C(N)SCC(O)c1ccccc1` (stereo not drawn), the growth inhibition in assay [1] was 6.35%; in assay [2], -11.4%; in assay [3], -13.6%; in assay [4], -42.4%; in assay [5], -3.1%; in assay [6], -19.5%.
For `CCOC(=O)CN=C1NNS(=O)(=O)c2ccccc21`, the growth inhibition was 3.55% in assay [1]; -17.4% in assay [2]; -10.2% in assay [3]; 28.4% in assay [4]; -23.1% in assay [5]; 6.35% in assay [6].
With `O=C(O)/C=C/c1ccc(C(NC(=O)N2C(=O)C=CC2=O)NC(=O)N2C(=O)C=CC2=O)cc1`, the growth inhibition was 37.8% in assay [1]; 15.8% in assay [2]; 42.3% in assay [3]; 15.7% in assay [4]; 13.3% in assay [5]; 19% in assay [6].
For the molecule `CCO/C=C(\C(=O)OC)S(=O)(=O)c1ccc(C)cc1`, the growth inhibition in assay [1] is -18.5%; in assay [2], 3.1%; in assay [3] it was 2.35%; in assay [4] it was 1.7%; in assay [5], -9.1%; in assay [6], -19.5%.
Turning to `O=C(O)CCCc1ccc(N(CCO)CCO)cc1`, the growth inhibition in assay [1] was 5.3%; in assay [2], 2.55%; in assay [3], -3.1%; in assay [4] it was 18%; in assay [5] it was 8.05%; in assay [6] it was 19%.
With `CC(NC(=O)C(Cc1ccc(O)cc1)NC(=O)C(C)NC(=O)OCc1ccccc1)C(=O)O` (stereo not drawn) (Cbz-Ala-Tyr-Ala-OH; configuration not given here), the growth inhibition was 12.2% in assay [1]; 13.3% in assay [2]; 13.7% in assay [3]; -4.25% in assay [4]; -5.8% in assay [5]; 16.9% in assay [6].
`N#CCCN(CCC#N)c1ccc(/C=C2\N=C(c3cc([N+](=O)[O-])ccc3Cl)N(NC(=O)CC(=O)Nc3ccccc3Cl)C2=O)cc1`: the growth inhibition is -31% in assay [1]; -28.1% in assay [2]; -13.8% in assay [3]; 2.5% in assay [4]; 1.65% in assay [5]; -18.3% in assay [6].
With `O=CNNC(=O)Nc1cccc2ccccc12`, the growth inhibition is -29.9% in assay [1]; -8.85% in assay [2]; -20% in assay [3]; -5.75% in assay [4]; -32.1% in assay [5]; -25.5% in assay [6].
On to `CCOC(=O)c1cc2c(nc1N)C(=O)CCCC2`, for which the growth inhibition is -34.5% in assay [1]; -59.1% in assay [2]; -48.3% in assay [3]; -23.9% in assay [4]; -24.6% in assay [5]; -31.6% in assay [6].
As to `O=S1(=O)C=C(Br)CO1`, the growth inhibition in assay [1] was -4.65%; in assay [2], 1.75%; in assay [3] it was -2.5%; in assay [4], -17.4%; in assay [5], -20.6%; in assay [6], -15.7%.
In the case of `Nc1ccc(N=Nc2ccccc2)c(N)c1`, the growth inhibition in assay [1] was 29.5%; in assay [2] it was 19.6%; in assay [3] it was 27%; in assay [4] it was -52.1%; in assay [5], 8.55%; in assay [6] it was 28.6%.

The record behind these values is PubChem BioAssay (NCI).
